The target in one experiment is Albumin (Bos taurus) (UniProt P02769). Description: bovine serum albumin binders on microarray, profiling panel, artefact control for SMM control protein annotation, biochemical, small-molecule microarray, Alexa647 label, 635/667 nm fluorescence (AID 1118).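 Also: score merges 667 nm emission intensity and signal-to-noise per printed compound spot.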 The following applies: BSA-A647 binding, fluorescence 635 nm, higher = more signal.
The nature of experiment [1]: small-molecule microarray binders of probe aXIP, primary screen, biochemical, NeuroSMM set, 635/667 nm fluorescence (AID 1119).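 Also: probe is the protein aXip251-270 applied at 1 µg/mL to compound-printed slides; binding of probe to printed compounds measured as 667 nm fluorescence plus signal to noise.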 The settings on record: higher = more signal, called active from +8 up or from −8 down.
Experiment [2] in a line: small-molecule binders of probe aNOTCH3, primary screen, biochemical, small-molecule microarray, 635/667 nm fluorescence (AID 1120).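 Also: probe is a biotin-tagged antibody raised against NOTCH3 rather than NOTCH3 protein; score merges spot fluorescence near 667 nm with spot signal to noise.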 The settings on record: higher = more signal.
A short description of experiment [3]: small-molecule binders of probe aNOTCH2, primary screen, biochemical, small-molecule microarray, 635/667 nm fluorescence (AID 1121).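 Also: score merges feature fluorescence read at 667 nm with its signal to noise.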 The settings on record: higher = more signal.
The target of experiment [4] is Carbonic anhydrase 2 (Homo sapiens) (UniProt P00918). The experiment can be described thus: CAII small-molecule binders, profiling panel, biochemical, small-molecule microarray, Alexa647-labelled CAII (AID 1122). The following applies: CAII-A647 binding fluorescence, higher = more signal.
The nature of experiment [5]: COS7 lysate on small-molecule microarray, probe aHis, 635 nm (AID 1123).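 Also: z-score combines 667nm fluorescence intensity with signal-to-noise per printed compound spot.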 The following applies: COS7 cell lysate, fluorescence, higher = more signal.
Experiment [6] is described as follows: compound binding in COS7 lysate, probe aLAP1, primary screen, cell lysate, small-molecule microarray (AID 1124).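 Also: lysate comes from COS7 cells expressing LAP1 and is applied at 0.3 µg/mL; score merges spot fluorescence near 667 nm with signal-to-noise over triplicate slides.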 The following applies: probe aLAP1, fluorescence, higher = more signal.
Another experiment deals with Sam68 (KHDRBS1). Description: Sam68 small-molecule binders, primary screen, biochemical, small-molecule microarray, 635 nm fluorescence (AID 1125).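 Also: score merges 667 nm channel intensity with signal to noise over triplicate slides.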 The settings on record: small-molecule microarray binding, higher = more signal.
The test system of experiment [7] is Chordin-like protein 2 (CHRDL2). Description: CHRDL2 small-molecule binders, primary screen, biochemical, small-molecule microarray, 635 nm fluorescence (AID 1126).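 Also: printed compound slides probed with Chrdl2 protein at 4 µg/mL for 1 h at 4 C; score merges 667 nm emission intensity with signal to noise over three replicate slides.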 The settings on record: small-molecule microarray binding, fluorescence 635 nm; higher = more signal.
The target in experiment [8] is Concanavalin-A (Canavalia ensiformis) (UniProt P02866). The experiment can be described thus: ConA small-molecule binders, primary screen, artefact control for SMM control protein annotation, biochemical, small-molecule microarray, Alexa647 label, 635 nm (AID 1127).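 Also: z combines 667 nm emission intensity with signal-to-noise across three replicate slides.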 The settings on record: ConA-A647 binding fluorescence, higher = more signal.

SMILES strings stand for the structures. Activity calls are given as the source filed them.

Albumin (Bos taurus), sequence (P02769 whole entry, looked up): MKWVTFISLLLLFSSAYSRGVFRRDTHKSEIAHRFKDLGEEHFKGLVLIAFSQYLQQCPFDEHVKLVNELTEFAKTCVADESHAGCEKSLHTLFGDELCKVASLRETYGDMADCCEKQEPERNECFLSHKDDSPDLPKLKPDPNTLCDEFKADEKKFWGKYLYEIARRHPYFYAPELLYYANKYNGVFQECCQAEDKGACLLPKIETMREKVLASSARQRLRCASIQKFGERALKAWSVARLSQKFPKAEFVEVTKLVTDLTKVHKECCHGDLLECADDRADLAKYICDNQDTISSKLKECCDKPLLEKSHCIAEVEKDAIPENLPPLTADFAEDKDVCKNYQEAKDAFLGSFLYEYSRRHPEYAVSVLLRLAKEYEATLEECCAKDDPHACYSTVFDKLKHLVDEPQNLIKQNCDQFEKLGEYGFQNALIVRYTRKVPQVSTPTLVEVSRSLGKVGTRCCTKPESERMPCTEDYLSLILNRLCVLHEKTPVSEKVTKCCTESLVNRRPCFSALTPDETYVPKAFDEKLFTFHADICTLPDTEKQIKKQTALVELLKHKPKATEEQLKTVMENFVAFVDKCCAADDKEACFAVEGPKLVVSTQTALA
Concanavalin-A (Canavalia ensiformis), sequence (P02866 whole entry, looked up): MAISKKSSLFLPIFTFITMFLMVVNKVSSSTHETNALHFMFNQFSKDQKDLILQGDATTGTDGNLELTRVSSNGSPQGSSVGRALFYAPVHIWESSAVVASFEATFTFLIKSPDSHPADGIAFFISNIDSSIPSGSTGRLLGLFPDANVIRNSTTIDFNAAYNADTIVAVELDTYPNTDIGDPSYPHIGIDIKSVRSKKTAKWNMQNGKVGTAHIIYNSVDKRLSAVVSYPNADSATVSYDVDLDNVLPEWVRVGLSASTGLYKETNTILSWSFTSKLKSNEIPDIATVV

Regarding `C#CCN(CC1=CCCCC1)[C@H](c1ccccc1Br)[C@@H](O)Cc1ccccc1`, the composite z-score with Albumin (Bos taurus) was 0.306; in [2], -0.344; in experiment [3], -0.177; in experiment [4], 0.345; in [5], 0.545; in experiment [6], 0.0773. Besides, the values for the composite z-score (with Sam68 (KHDRBS1); in experiment [7]; in experiment [8]) were 0.516, -0.882 and -0.679, respectively. In [1], the composite Z-score is -0.356 (inactive).

As to `CCOC(=O)C1=CCC(c2ccc(C)cc2)N(S(=O)(=O)c2ccc(C)cc2)C1` (stereo not given), the composite z-score with Albumin (Bos taurus) was 0.0328; in experiment [2] it was 0.037; in [3], -0.146; in experiment [4], 0.251; in experiment [5], 1.43; in [6] it was -0.347. For the same molecule, the composite z-score was determined as 0.747 with Sam68 (KHDRBS1), 0.137 in [7] and 0.995 in experiment [8]. In addition, the composite Z-score in experiment [1] was 0.798 (inactive).

As for `C=CCOC(=O)[C@H]1[C@@H]2C(=O)O[C@@H](c3ccccc3)[C@@H](c3ccccc3)N2[C@@H](c2ccc(OCCOC(=O)[C@@H]3C[C@@H]4C(=O)N[C@@H](CCCC[N+](C)(C)C)C(=O)N4[C@@H]3c3ccc(O)cc3)cc2)[C@]12C(=O)Nc1ccccc12`, the composite z-score is 0.0987 with Albumin (Bos taurus); 0.011 in [2]; -0.171 in [3]; 0.624 in [4]; 0.875 in experiment [5]; 0.284 in experiment [6]. Also, the composite z-score turned out to be 1.31 with Sam68 (KHDRBS1), 1.08 in experiment [7] and 1.12 in experiment [8]. Also, the composite Z-score in [1] is 0.0848 (inactive).

Regarding `C=C[C@H](COC(C)=O)N(C(=O)OC(C)(C)C)S(=O)(=O)c1ccc(Br)cc1`, the composite z-score in the experiment with Albumin (Bos taurus) was -0.19; in experiment [2], 0.704; in [3], 0.463; in [4], 0.162; in [5], 0.216; in [6] it was 0.0842. In addition, the values for the composite z-score (in the experiment on Sam68 (KHDRBS1); in [7]; in experiment [8]) were 0.355, 0.55 and 0.193, respectively. The composite Z-score in [1] was -0.526 (inactive).

Take `O=C(O)[C@@]1(CCS(=O)(=O)c2ccccc2)COC(c2ccc(OCCCO)cc2)=N1`: the composite z-score in the experiment with Albumin (Bos taurus) is -0.344; in [2], -0.15; in experiment [3], -0.108; in experiment [4], 0.815; in experiment [5], 1.63; in experiment [6], 0.0237. Besides, the figures for the composite z-score (in the experiment on Sam68 (KHDRBS1); in experiment [7]; in [8]) were -0.39, -0.724 and -0.0647, respectively. Further, in experiment [1], the composite Z-score was 0.714 (inactive).

`CCCC=C(CCC)[C@@H](NC(=O)Oc1ccc(F)cc1)c1ccc(C(=O)OC)cc1`: the composite z-score was 0.673 with Albumin (Bos taurus); 0.209 in experiment [2]; -0.0817 in experiment [3]; 0.31 in [4]; 1.9 in experiment [5]; 0.0052 in [6]. For the same molecule, the composite z-score is 1.19 in the experiment with Sam68 (KHDRBS1), -0.813 in [7] and 0.977 in experiment [8]. Further, the composite Z-score in [1] was -0.594 (inactive).

As for `O=C1NC(=O)C2C1C=CC(C(O)C(c1ccccc1)c1ccccc1)N2Nc1ccc(Cl)cc1Cl` (stereo not given), the composite z-score with Albumin (Bos taurus) amounted to 0.766; in experiment [2] it was 0.263; in [3], 0.0409; in experiment [4], 0.584; in experiment [5], 1.84; in [6] it was 0.0766. For the same molecule, the composite z-score in the experiment with Sam68 (KHDRBS1) is 0.993; in [7], -0.483; in experiment [8], 0.788. Also, the composite Z-score in experiment [1] was -0.713 (inactive).

As to `CN(C)CCCCCCNC(=O)[C@@H]1C[C@@H]2C(=O)N[C@@H](CCCCN)C(=O)N2[C@@H]1c1cccc(OCCO)c1`, the composite z-score was 1.05 with Albumin (Bos taurus); 1.79 in experiment [2]; 0.72 in [3]; 0.92 in experiment [4]; 2.35 in experiment [5]; 1.2 in experiment [6]. The composite z-score came out at 1.32 with Sam68 (KHDRBS1), 1.2 in experiment [7] and 1.24 in experiment [8]. For the same molecule, in experiment [1], the composite Z-score was 7.35 (inactive).

For `COc1ccc([C@H]2C[C@H]3C(Br)=C[C@@H]2C(=O)[C@]32CO2)cc1`, the composite z-score in the experiment with Albumin (Bos taurus) was -1.13; in experiment [2] it was -0.176; in experiment [3] it was -0.075; in experiment [4], -0.539; in [5], -0.442; in experiment [6] it was -0.0737. Also, the results for the composite z-score (in the experiment with Sam68 (KHDRBS1); in [7]; in experiment [8]) were -0.99, 0.736 and 0.125, respectively. Besides, the composite Z-score in experiment [1] is -0.624 (inactive).

Turning to `COC(=O)[C@@]1(Cc2ccc(F)cc2)[C@H]2c3cc(C(=O)N4CCCC4)n(Cc4cc(C)n(C)n4)c3C[C@H]2CN1C(=O)c1ccccc1`, the composite z-score in the experiment with Albumin (Bos taurus) amounted to 1.09; in experiment [2], 0.318; in experiment [3] it was 0.385; in [4] it was 0.664; in experiment [5], 3.58; in experiment [6], 1.14. For the same molecule, the composite z-score with Sam68 (KHDRBS1) was 1.32; in experiment [7], -0.642; in experiment [8], 1.14. Further, the composite Z-score in experiment [1] was 2.46 (inactive).

Take `[N-]=[N+]=NCc1ccccc1[C@H]1OC(c2ccc(OCCCO)cc2)=N[C@@]1(Cc1ccccc1)C(=O)NCc1ccccc1`: the composite z-score was 0.882 with Albumin (Bos taurus); 0.0884 in experiment [2]; -0.283 in [3]; 0.448 in [4]; 2.88 in experiment [5]; 0.444 in experiment [6]. Moreover, the figures for the composite z-score (with Sam68 (KHDRBS1); in [7]; in experiment [8]) were 1.26, 0.547 and 0.824, respectively. In addition, the composite Z-score in experiment [1] is -0.157 (inactive).

Regarding `CN1C(=O)C2C=CC(C(O)C3CCCCC3)N(Nc3ccc([N+](=O)[O-])cc3[N+](=O)[O-])C2C1=O` (stereo not given), the composite z-score with Albumin (Bos taurus) was 0.892; in [2], 0.23; in experiment [3], 0.0302; in [4], 0.732; in experiment [5] it was 2.62; in experiment [6] it was 0.605. In addition, the figures for the composite z-score (in the experiment with Sam68 (KHDRBS1); in experiment [7]; in [8]) were 1.31, -0.384 and 0.955, respectively. Also, the composite Z-score in experiment [1] was -0.131 (inactive).

As to `COCCOC(=O)N1C(=O)[C@@]2(c3cc(C#CC4(O)CCCCCC4)ccc31)[C@H](c1ccc(O)cc1)N1[C@H](c3ccccc3)[C@H](c3ccccc3)OC(=O)[C@H]1[C@@H]2C(=O)Nc1nc2ccccc2s1`, the composite z-score with Albumin (Bos taurus) came out at 0.873; in experiment [2] it was 0.499; in experiment [3], 0.203; in [4] it was 0.362; in [5] it was 1.85; in experiment [6] it was 0.552. The composite z-score in the experiment with Sam68 (KHDRBS1) was found to be 1.32; in experiment [7], 0.524; in experiment [8] it was 0.785. Further, the composite Z-score in experiment [1] was 0.0656 (inactive).

Turning to `CC(C)(C)C(=O)N[C@@H](c1ccc(Cl)cc1)[C@]1(C)C[C@H]1C1CCCCC1`, the composite z-score with Albumin (Bos taurus) stood at 0.886; in [2], 0.449; in experiment [3] it was 0.347; in experiment [4] it was 0.505; in [5], 2.12; in experiment [6], 0.968. The composite z-score is 1.29 in the experiment with Sam68 (KHDRBS1), -0.319 in [7] and 1.19 in experiment [8]. Further, the composite Z-score in [1] was -0.149 (inactive).

`COCCOC(=O)N1C(=O)[C@@]2(c3cc(C#CC4=CCCCC4)ccc31)[C@H](C(=O)Nc1nc3ccccc3s1)[C@H]1C(=O)O[C@H](c3ccccc3)[C@H](c3ccccc3)N1[C@@H]2c1ccccc1OCCO`: the composite z-score is 0.657 with Albumin (Bos taurus); 0.757 in experiment [2]; 0.248 in experiment [3]; 0.188 in [4]; 1.1 in [5]; -0.123 in experiment [6]. The composite z-score came out at 1.13 with Sam68 (KHDRBS1), 0.367 in experiment [7] and 1.14 in experiment [8]. Moreover, the composite Z-score in [1] was -0.478 (inactive).

Consider `CC1CC/C=C\[C@H]2OC34C=CCN(Cn5nnc6ccccc65)C(=O)[C@H]3N(C(CO)C(C)C)C(=O)[C@@H]4C2C(=O)O1` (stereo not given in full), for which the composite z-score in the experiment with Albumin (Bos taurus) is 0.568; in experiment [2] it was -0.0647; in experiment [3] it was -0.14; in experiment [4] it was 0.662; in [5] it was 2.23; in experiment [6], 0.549. Besides, the composite z-score in the experiment with Sam68 (KHDRBS1) is 0.272; in experiment [7] it was -0.89; in experiment [8], -0.43. For the same molecule, the composite Z-score in [1] is -0.0775 (inactive).

On to `C#CCNC(=O)[C@H](Cc1ccccc1)NC(=O)CCC(=O)O`, for which the composite z-score with Albumin (Bos taurus) is -1.09; in experiment [2], -0.262; in [3] it was -0.161; in experiment [4], -0.124; in [5], -0.301; in experiment [6], 0.236. Moreover, the composite z-score in the experiment on Sam68 (KHDRBS1) is -1.74; in experiment [7], -0.471; in experiment [8] it was -1.83. Besides, in experiment [1], the composite Z-score is 1.42 (inactive).

The values above are taken from PubChem BioAssay.
